Screens (PubChem BioAssay)
D1 antag – blocks dopamine activation of the human D1 receptor; P21728; HEK293 TREx D1 cells, calcium flux, dopamine EC80; stronger effect = lower value; activity change, negative = inhibition, % at 10 µM; actives 3.2% (n = 360,000); AID 504652; in the data active = activity change below about -30%; note: % is set by controls: 0 for no effect and ±100 for the full control effect
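Tetracycline-induced HEK293 Trex D1 cells, force-coupled to calcium, dye-loaded; compounds added and read 180 s, then EC80 dopamine added and calcium flux tracked kinetically another 180 s.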
USP2a block – inhibitors of human ubiquitin-specific protease USP2a; actives 0.01% (n = 330,000); O75604; USP2 core, Ub-CHOP2 coupled fluorogenic reporter, 485/531; AID 463254; Potency, µM (titrated, usually from 38.3 µM), for inactives: top-dose activity change, negative = inhibition, actives largely listed as inhibitors;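 note: potency is the fitted concentration of half-maximal effect; plate controls were DMSO wells for no effect and full inhibition by NEM control for full effect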
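USP2 core (10nM final) preincubated 30min RT with compound in 20mM Tris-HCl pH 8.0, 2mM CaCl2, 2mM beta-mercaptoethanol, 0.05% CHAPS; 25nM Ub-CHOP2 plus 25nM reporter substrate added, fluorescence (Ex485/Em531) read after 60min.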
D1 potentiator – human D1 dopamine receptor positive modulation | HEK293 TREx D1 cells, calcium flux, dopamine EC20 potentiation | potentiation, % at 10 µM | actives 0.036% (n = 360,000) | AID 504651; in the data active = potentiation above about 30%; note: 0% is about no effect
GALK inh – galactokinase (human) inhibition | actives 0.007% (n = 270,000) | Potency, µM (doses to about 57.5 µM), inactives show at the top dose activity change, negative = inhibition, actives largely listed as inhibitors | Purified GALK, Kinase-Glo residual ATP luminescence | AID 1868; note: potency is the fitted concentration of half-maximal effect; % is set by controls: 0 for no effect and ±100 for the full control effect
Target sequence (P51570 whole entry, looked up): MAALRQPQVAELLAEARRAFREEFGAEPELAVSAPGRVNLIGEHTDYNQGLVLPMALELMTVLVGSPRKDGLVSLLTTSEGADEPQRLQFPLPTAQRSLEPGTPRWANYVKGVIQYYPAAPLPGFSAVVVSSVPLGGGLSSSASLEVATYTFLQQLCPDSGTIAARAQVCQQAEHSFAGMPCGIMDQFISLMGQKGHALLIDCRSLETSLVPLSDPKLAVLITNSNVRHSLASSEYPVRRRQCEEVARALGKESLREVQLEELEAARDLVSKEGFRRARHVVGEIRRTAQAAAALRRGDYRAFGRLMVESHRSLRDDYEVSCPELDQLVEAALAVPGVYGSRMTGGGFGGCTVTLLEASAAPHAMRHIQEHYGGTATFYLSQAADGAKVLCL
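GALK at 5 nM final was combined with compound, 35 uM ATP and 100 uM galactose in HEPES pH8.0 with MgCl2 and DTT. The reaction ran one hour at room temperature before luminescent ATP detection.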
Eya2 inh – inhibitors of human Eya2 phosphatase activity; O00167; recombinant Eya2, OMFP fluorescence dephosphorylation (OMFP is methylfluorescein phosphate); Potency, µM (series often up to 76.9 µM), inactives show top-dose activity, negative = inhibition, usual class: inhibitors; actives 0.006% (n = 330,000); note: potency is the fitted concentration of half-maximal effect; % is set by controls: 0 for no effect and ±100 for the full control effect
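Eya2 protein (added as 0.2 uM solution) was preincubated with compound for 10 min at ambient temperature in 50 mM HEPES pH 7.5, 50 mM NaCl, 5 uM MgCl2, 0.05% BSA, 1 mM DTT. OMFP (added at 50 uM) then reacted 10 min; fluorescence read at 485/525 nm.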
D1 agonist – activates the human D1 dopamine receptor. P21728. HEK293 T-REx D1 cells, calcium flux, agonist mode. activation, % at 2 µM. actives 1% (n = 360,000). AID 504660; in the data active = activation above about 30%; note: 0% is about no effect
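Inducible HEK293 T-REx D1 cells, force-coupled to calcium signalling, were plated at 4000 cells/well with tetracycline and held overnight at 30 C. After no-wash calcium dye loading, compound-evoked calcium rise over 180 s flagged agonists.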
* marks the source's active call; other numbers are inactive results; u = inconclusive; x = no result shown; ! = not active in a repeat. Most compounds without a hit are left out; they make up all but 3.9% or so of the library. Unless noted, calls come from the whole dose curve; as a rule, active = well fitted inhibition curve with a large enough effect; inconclusive = small, poorly fitted or top-dose-only effect, or effect the other way; inactive = flat fitted curve, though single readings scatter.

SMILES | D1 antag | USP2a block | D1 potentiator | GALK inh | Eya2 inh | D1 agonist
CC(C)=CCC/C(C)=C/CC/C(C)=N/O | -32* | -2% | -4 | 4% | -2% | 2
Cc1ccc(C)c(C(=O)C(C)Sc2nc3nn(-c4ccccc4)c(=O)c-3c3n2CCCCC3)c1 (stereo not drawn) | -36* | 0% | 2 | 2% | -12% | 4
Cc1nc2ccccn2c1C(=O)N/N=C/c1cc(C)n(-c2ccc(Br)cc2)c1C | -47* | 0% | -23 | -3% | 1% | 2
CCOc1ccc(C(=O)NCCC(=O)N2CCC3(CC2)NCCc2[nH]cnc23)cc1OCC | -63* | 4% | 5 | 6% | 5% | 1
CC(C)OCc1cc(CN2CCN(c3ccccc3)CC2)c(O)c2ncccc12 | 0 | x | -3 | x | x | -2
CS(=O)(=O)c1ccc(C(=O)NCC2(N3CCOCC3)CCCCC2)cc1 | x | 1% | x | x | 3% | x
CCCN1C(=O)/C(=C\C=C2/Sc3ccccc3N2CC)SC1=S | -7 | 2% | 1 | 11% | 11% | 9
CCCCCCCCCCOC(=O)Cn1c(COc2ccc(OC)cc2)[n+](C)c2ccccc21 | -18 | u | -4 | -2% | u | 139*
O=S(=O)(c1ccc(-c2csc(=Nc3ccc(F)cc3)n2CCCCCCO)cc1)N1CCCC1 | 9 | x | -2 | x | x | 1
COC(=O)C(CCSC)Nc1ncnc2onc(-c3ccc(F)cc3)c12 (stereo not drawn) | -12 | x | 2 | x | x | 1
O=C(NN=C1CCCCC1)NC1CCCCC1 | -85* | 1% | 2 | 0% | -8% | 0
O=C1NC2=C(C(=O)CCC2)C(c2ccc3ncccc3c2)N1 (stereo not drawn) | -40* | 1% | 0 | 0% | -2% | 3
CCCn1c(/C=C/c2ccccc2)nc2ccccc21 | -35*! | -1% | -7 | 3% | 13% | 1
O=C(NCc1ccccn1)NC12CC3CC(CC(C3)C1)C2 | -82* | 1% | -5 | 0% | 7% | 2
Cc1cc(C)c2c(=O)n(CC(=O)Nc3ccc(Cl)cc3)sc2n1 | -39* | 1% | -10 | 5% | 1% | 23
NC(=O)CC(NC(=O)c1ccccc1)c1ccc(NCCOc2ccccc2)c([N+](=O)[O-])c1 (stereo not drawn) | -35* | -7% | -10 | -4% | -12% | 3
COCCCn1c(=N)c(C(=O)NCc2cccnc2)cc2c(=O)n3cccc(C)c3nc21 | -6 | x | 0 | x | x | 26
CCn1c(=O)c2c(nc3n2CCCN3c2cccc(C)c2)n(C)c1=O | -31* | 3% | 2 | 14% | -8% | 1
COc1ccc(C(=O)/C=C/C(=O)N(Cc2ccc(F)cc2)C(C(=O)NC2CCCCC2)c2ccncc2)c(O)c1 (stereo not drawn) | -31* | 3% | -9 | 0% | -3% | 0
COc1ccc(NC(=O)c2sc3nc4c(cc3c2N)CN(Cc2ccccc2)CC4)c(OC)c1 | 3 | x | 4 | x | x | 0
Cc1cc(OCc2cc(C(=O)NCCN3CCCCC3CO)no2)cc(C)c1Cl (stereo not drawn) | -44* | 1% | -15 | -4% | -2% | 35*
Cc1cccn2c(=O)cc(COc3cccc(NC(=O)Nc4cccc(Cl)c4)c3)nc12 | -59* | x | -2 | x | x | 1
COc1ccccc1NC(=O)Cc1ccc(-c2ccccc2)cc1 | -39* | 0% | -6 | 5% | 1% | 6
O=C(Nc1cccc(C(F)(F)F)c1)Nc1cccs1 | -44* | x | -7 | x | x | 25
N#C/C(=C\c1ccc(-c2ccc(F)cc2F)o1)c1nc2ccccc2[nH]1 | 8 | x | 8 | x | x | 151*
SMILES | D1 antag | USP2a block | D1 potentiator | GALK inh | Eya2 inh | D1 agonist
CCOC(=O)c1sc(=S)n(-c2cccc(C(F)(F)F)c2)c1SC | -32* | 1% | -1 | -1% | -12% | 7
COc1ccc(NS(=O)(=O)c2c(C)n(C)c(=O)n(C)c2=O)cc1OC | -31* | 1% | 0 | 3% | 1% | 0
CN1CCN(S(=O)(=O)c2cccc(C(=O)NC3(C)CCS(=O)(=O)C3)c2)CC1 (stereo not drawn) | -13 | 5% | 0 | x | 16% | 1
CCc1nn2c(=O)cc(COC(=O)c3cccc(NC(=O)COc4ccccc4)c3)nc2s1 | -8 | x | 0 | x | x | -1
COc1ccc(CCNC(=O)CN2C(=O)COc3ccc(S(=O)(=O)N4CCCCCC4)cc32)cc1OC | -3 | x | -1 | x | x | 17
COc1ccc(N(Cc2cccs2)C(=O)c2ccco2)cc1 | 0 | x | -1 | x | x | 0
Clc1ccc(CSc2nnc(-c3ccncc3)s2)cc1 | -23 | 1% | 3 | -2% | -6% | 2
Cn1cc(S(=O)(=O)N2CCc3ccccc32)cc1C(=O)Nc1ccc(Cl)cc1 | -37* | -4% | -2 | x | -5% | 7
N#Cc1nc(Cc2ccccc2)oc1NCc1cccnc1 | -25 | 1% | -6 | -3% | 5% | 2
CCN(C(=O)CCS(=O)(=O)c1cc2[nH]c(=O)c(=O)[nH]c2cc1C)c1ccccc1 | -80* | x | -1 | x | x | 0
CCOC(=O)c1cc2c(=O)n3ccccc3nc2n(CC2CCCO2)c1=NC(=O)c1ccccc1C (stereo not drawn) | -2 | x | 0 | x | x | 1
Cn1c(=O)c(=O)n(C)c2cc(NC(=O)c3cccc(F)c3)c(Cl)cc21 | 6 | x | -1 | x | x | 0
Cc1ccc(NC(=S)NC2CC3CCC(C2)N3Cc2ccco2)c(C)c1 (stereo not drawn) | -43* | 1% | -7 | 0% | 19% | 6
Cc1ccc(NC(=O)c2cc3ccccc3oc2=N)cc1 | 9 | 4% | 3 | -1% | -9% | 4
COc1ccc(NC(=O)Cn2c(=O)n(CCC(=O)NCc3ccccc3OC)c(=O)c3ccccc32)cc1Cl | -2 | x | 1 | x | x | -2
CC(C)Nc1nc2c(S(=O)(=O)c3cccc(Cl)c3)nnn2c2ccsc12 | -57* | x | -8 | x | x | 2
CC1(C)CC(N=c2cc(-c3ccccc3)oc3ccc(Cl)cc23)CC(C)(C)N1 | -69* | 2% | -11 | -2% | -5% | 67*
CC(=O)N1CCCc2cc(S(=O)(=O)NCCC3=CCCCC3)ccc21 | -30* | 0% | -7 | 1% | 4% | 13
O=C(NCCc1c[nH]c2ccccc12)C(=O)NCC1OCCCN1S(=O)(=O)c1ccccc1 (stereo not drawn) | -20 | 3% | 1 | 2% | -4% | 3
Cc1cccc(C)c1OCCn1c(C2CC(=O)N(c3cccc(Cl)c3)C2)nc2ccccc21 (stereo not drawn) | -5 | x | -1 | x | x | 7
